According to PubChem BioAssay (NCI):
The panel holds about 79,000 compounds, 15% with a hit somewhere; the sample as a whole holds those more often. Calls of active or inactive are those of the source. No stated cut-off is given here; in the data, active means growth inhibition above about 70%; inactive means the rest.

Experiments:
[1] = NCI Yeast Anticancer Drug Screen. Data for the rad52 strain (AID 147);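 further: 0% = growth of vehicle-treated control cultures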; conditions: S. cerevisiae rad52 mutant growth inhibition, active compounds read high
How it was run: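 DNA repair-defective yeast; compound exposure; growth scored against vehicle controls.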

[2] = NCI Yeast Anticancer Drug Screen. Data for the wt1 strain (AID 149);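 further: 0% = growth of vehicle-treated wt1 cultures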; conditions: S. cerevisiae wt1 strain (SPY 50644) growth inhibition, active compounds read high
How it was run: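 Growth inhibition read against vehicle controls after compound exposure of the wt1 yeast strain.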

[3] = NCI Yeast Anticancer Drug Screen. Data for the rad50EPP+ strain (AID 151);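 further: 0% = growth of vehicle-treated control cultures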; conditions: S. cerevisiae rad50 mutant strain, active compounds read high
How it was run: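 rad50EPP+ yeast treated with test compounds. Readout: growth vs vehicle control.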

[4] = NCI Yeast Anticancer Drug Screen. Data for the mgt1 strain (AID 153); conditions: S. cerevisiae mgt1 mutant growth inhibition, active compounds read high
How it was run: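 Growth inhibition relative to vehicle controls was scored for the mgt1 yeast strain after compound exposure.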

[5] = NCI Yeast Anticancer Drug Screen. Data for the rad50 strain (AID 155);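 further: 0% = growth of vehicle-only cultures of the same strain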; conditions: S. cerevisiae rad50 strain growth inhibition, active compounds read high
How it was run: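 Readout: growth inhibition relative to vehicle-treated cultures. Compound exposure was carried out in a genetically defined yeast strain deficient in DNA damage repair.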

[6] = NCI Yeast Anticancer Drug Screen. Data for the mec2-1 strain (AID 157); conditions: S. cerevisiae mec2-1 strain, active compounds read high
How it was run: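 Growth inhibition is read against vehicle-treated controls after compound exposure of the mec2-1 yeast strain, which is defective in DNA damage repair or cell cycle control.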

[7] = NCI Yeast Anticancer Drug Screen. Data for the rad14 strain (AID 159);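 further: 0% = growth of vehicle-treated control cultures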; conditions: S. cerevisiae rad14 strain growth inhibition, active compounds read high
How it was run: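 Growth inhibition vs vehicle controls; genetically altered yeast strain (DNA damage repair defect) treated with test compounds.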

[8] = NCI Yeast Anticancer Drug Screen. Data for the sgs1 mgt1 strain (AID 161);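 further: 0% = growth of cultures given vehicle only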; conditions: S. cerevisiae sgs1 mgt1 strain, active compounds read high
How it was run: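 Compounds are added to genetically altered yeast, and growth is compared with cultures given vehicle alone to give percent inhibition.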

[9] = NCI Yeast Anticancer Drug Screen. Data for the CLN2oe strain (AID 163);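 further: 0% = growth of vehicle-only control cultures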; conditions: S. cerevisiae CLN2oe strain, active compounds read high
How it was run: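 Compound-treated yeast; growth vs vehicle ctrl = % inhibition. Genetically altered strain (cell-cycle control).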

[10] = NCI Yeast Anticancer Drug Screen. Data for the cln2 rad14 strain (AID 165);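 further: 0% = growth equal to vehicle treated cultures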; conditions: S. cerevisiae cln2 rad14 strain, active compounds read high
How it was run: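 Growth inhibition, relative to vehicle-treated controls, is the read-out. The test organism is a yeast strain with defined genetic alterations, cln2 rad14.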

[11] = NCI Yeast Anticancer Drug Screen. Data for the bub3 strain (AID 167); conditions: S. cerevisiae bub3 mutant strain, active compounds read high
How it was run: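 Readout: yeast growth inhibition, expressed relative to vehicle-only wells. The test organism is a mutant strain from a panel with lesions in DNA repair or checkpoint genes.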

[12] = NCI Yeast Anticancer Drug Screen. Data for the wt2 strain (AID 169);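 further: 0% = growth of vehicle-treated yeast cultures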; conditions: S. cerevisiae wt2 strain growth inhibition, active compounds read high
How it was run: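 Compound exposure of yeast; growth compared with vehicle controls; inhibition reported.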

[13] = NCI Yeast Anticancer Drug Screen. Data for the mlh1 strain (AID 171);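 further: 0% = growth of vehicle-treated control cultures of the same strain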; conditions: S. cerevisiae mlh1 strain growth inhibition, active compounds read high
How it was run: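 Compounds are applied to a genetically altered yeast strain, and its growth is compared with that of vehicle-treated cultures to give percent inhibition.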

[14] = NCI Yeast Anticancer Drug Screen. Data for the sgs1 strain (AID 173);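 further: 0% = growth of vehicle-only control cultures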; conditions: S. cerevisiae sgs1 mutant, active compounds read high
How it was run: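 Compounds applied to genetically altered yeast; growth compared with vehicle-treated cultures to give % inhibition.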

[15] = NCI Yeast Anticancer Drug Screen. Data for the mlh1 rad18 strain (AID 175); conditions: S. cerevisiae mlh1 rad18 strain growth inhibition, active compounds read high
How it was run: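 Cells of a genetically altered yeast strain, deficient in DNA damage repair, were treated with compound. Their growth was then compared with that of vehicle-treated cultures to give inhibition.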

[16] = NCI Yeast Anticancer Drug Screen. Data for the rad18 strain (AID 177); conditions: S. cerevisiae rad18 mutant growth inhibition, active compounds read high
How it was run: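 Compounds are applied to a repair-deficient yeast strain, and growth is compared with that of vehicle-treated cultures to give percent inhibition.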

[17] = at 5.0 µM (retest, dose inferred, filed as 0.5)
[18] = at 50.0 µM (retest, dose inferred, filed as 5.0)

Measured: growth inhibition

C(=Nc1ccc(-c2cc(-c3ccccc3)nc3ccc4ccccc4c23)cc1)c1ccccc1
active: [1]; at 100.0 µM 76% | [6]; [18] 72% | [8]; [18] 92% | [10]; [18] 75% | [11]; [18] 89% | [12]; at 100.0 µM 81% | [15]; [18] 85% | [16]; at 100.0 µM 73%
inactive: [1]; at 1.2 µM 34% | [1]; at 3.7 µM 40% | [1]; at 11.0 µM 37% | [1]; at 33.0 µM 53% | [2]; at 1.2 µM 26% | [2]; at 3.7 µM 24% | [2]; at 11.0 µM 9% | [2]; at 33.0 µM 31% | [2]; at 100.0 µM 57% | [3]; at 1.2 µM 16% | [3]; at 3.7 µM 7% | [3]; at 11.0 µM 15% | [3]; at 33.0 µM 10% | [3]; at 100.0 µM 6% | [4]; at 1.2 µM 21% | [4]; at 3.7 µM 11% | [4]; at 11.0 µM 12% | [4]; at 33.0 µM 10% | [4]; at 100.0 µM 47% | [5]; at 1.2 µM 23% | [5]; at 3.7 µM 24% | [5]; [17] 20% | [5]; at 11.0 µM 42% | [5]; at 33.0 µM 52% | [5]; [18] 54% | [5]; at 50.0 µM 50.2% | [5]; at 100.0 µM 68% | [6]; at 1.2 µM 11% | [6]; at 3.7 µM 5% | [6]; [17] 17% | [6]; at 11.0 µM 16% | [6]; at 33.0 µM 14% | [6]; at 50.0 µM 33% | [6]; at 100.0 µM 31% | [7]; at 1.2 µM 24% | [7]; at 3.7 µM 20% | [7]; at 11.0 µM 21% | [7]; at 33.0 µM 38% | [7]; at 100.0 µM 34% | [8]; [17] 11% | [8]; at 50.0 µM 55.2% | [9]; at 1.2 µM 29% | [9]; at 3.7 µM 24% | [9]; at 11.0 µM 34% | [9]; at 33.0 µM 38% | [9]; at 100.0 µM 37% | [10]; [17] 25% | [10]; at 50.0 µM 14.7% | [11]; at 1.2 µM -9% | [11]; at 3.7 µM -13% | [11]; [17] 12% | [11]; at 11.0 µM -5% | [11]; at 33.0 µM 14% | [11]; at 50.0 µM 50.8% | [11]; at 100.0 µM 31% | [12]; at 1.2 µM -22% | [12]; at 3.7 µM -21% | [12]; at 11.0 µM -17% | [12]; at 33.0 µM 62% | [13]; at 1.2 µM 8% | [13]; at 3.7 µM 17% | [13]; at 11.0 µM 9% | [13]; at 33.0 µM -8% | [13]; at 100.0 µM 9% | [14]; at 1.2 µM 28% | [14]; at 3.7 µM 18% | [14]; at 11.0 µM 25% | [14]; at 33.0 µM 36% | [14]; at 100.0 µM 64% | [15]; [17] 20% | [15]; at 50.0 µM 57.6% | [16]; at 1.2 µM 30% | [16]; at 3.7 µM 32% | [16]; at 11.0 µM 44% | [16]; at 33.0 µM 68%

Cc1cc(C(C)(C)C)c(OCCCN2CCOCC2)c(C(C)(C)C)c1
active: [1]; at 100.0 µM 96% | [4]; at 100.0 µM 99% | [5]; at 50.0 µM 75.5% | [5]; at 100.0 µM 94% | [6]; at 100.0 µM 98% | [7]; at 100.0 µM 99% | [8]; at 50.0 µM 82.2% | [9]; at 100.0 µM 97% | [11]; at 50.0 µM 75.5% | [11]; at 100.0 µM 94% | [12]; at 100.0 µM 98% | [13]; at 100.0 µM 97% | [14]; at 100.0 µM 98% | [15]; at 50.0 µM 83.8% | [16]; at 100.0 µM 98%
inactive: [1]; at 1.2 µM -5% | [1]; at 3.7 µM -9% | [1]; at 11.0 µM -14% | [1]; at 33.0 µM -3% | [2]; at 1.2 µM -1% | [2]; at 3.7 µM 0% | [2]; at 11.0 µM -3% | [2]; at 33.0 µM -7% | [2]; at 100.0 µM 62% | [3]; at 1.2 µM 0% | [3]; at 3.7 µM 3% | [3]; at 11.0 µM 3% | [3]; at 33.0 µM 19% | [3]; at 100.0 µM 47% | [4]; at 1.2 µM 0% | [4]; at 3.7 µM -4% | [4]; at 11.0 µM -9% | [4]; at 33.0 µM 4% | [5]; at 1.2 µM -1% | [5]; at 3.7 µM -6% | [5]; [17] 5% | [5]; at 11.0 µM 5% | [5]; at 33.0 µM 8% | [5]; [18] 50% | [6]; at 1.2 µM -1% | [6]; at 3.7 µM -5% | [6]; [17] -2% | [6]; at 11.0 µM -8% | [6]; at 33.0 µM -4% | [6]; [18] 12% | [6]; at 50.0 µM 59.5% | [7]; at 1.2 µM -2% | [7]; at 3.7 µM -1% | [7]; at 11.0 µM -5% | [7]; at 33.0 µM 15% | [8]; [17] 2% | [8]; [18] -10% | [9]; at 1.2 µM -5% | [9]; at 3.7 µM -4% | [9]; at 11.0 µM -15% | [9]; at 33.0 µM -17% | [10]; [17] -21% | [10]; [18] -81% | [10]; at 50.0 µM 24.3% | [11]; at 1.2 µM -5% | [11]; at 3.7 µM -1% | [11]; [17] -15% | [11]; at 11.0 µM -32% | [11]; at 33.0 µM 6% | [11]; [18] -10% | [12]; at 1.2 µM -2% | [12]; at 3.7 µM -3% | [12]; at 11.0 µM -8% | [12]; at 33.0 µM 9% | [13]; at 1.2 µM 3% | [13]; at 3.7 µM 2% | [13]; at 11.0 µM -3% | [13]; at 33.0 µM -16% | [14]; at 1.2 µM 0% | [14]; at 3.7 µM 0% | [14]; at 11.0 µM 0% | [14]; at 33.0 µM 25% | [15]; [17] -7% | [15]; [18] 48% | [16]; at 1.2 µM -1% | [16]; at 3.7 µM -7% | [16]; at 11.0 µM -19% | [16]; at 33.0 µM -9%
